Assay [1] concerns the target Nuclear receptor subfamily 1 group I member 2 (Rattus norvegicus) (UniProt Q9R1A7). Kind of assay: qHTS assay for small molecule activators of the rat pregnane X receptor (rPXR) signaling pathway (AID 651751). The following applies: rPXR reporter cells, luciferase (One-Glo), 24 h. (qHTS replaces the single test concentration by a dilution series.)
Assay [2] can be described thus: qHTS assay for small molecule activators of the human pregnane X receptor (PXR) signaling pathway (AID 720659). As to conditions: DPX-2 HepG2 CYP3A4-luciferase, 24 h; series mostly up to 92.3 µM.

For 23 compounds, max response and outcome results are on record in PubChem BioAssay (NCATS).

Where “and” joins values, the source holds several entries; their conditions need not be identical. Equal values may be shown once. Values without a mark were called inactive. Calls of active or inactive are those of the source. How the calls were made is not given here.
Further: 0% is about no effect.

Chain of Nuclear receptor subfamily 1 group I member 2 (Rattus norvegicus) (Q9R1A7 whole entry, looked up): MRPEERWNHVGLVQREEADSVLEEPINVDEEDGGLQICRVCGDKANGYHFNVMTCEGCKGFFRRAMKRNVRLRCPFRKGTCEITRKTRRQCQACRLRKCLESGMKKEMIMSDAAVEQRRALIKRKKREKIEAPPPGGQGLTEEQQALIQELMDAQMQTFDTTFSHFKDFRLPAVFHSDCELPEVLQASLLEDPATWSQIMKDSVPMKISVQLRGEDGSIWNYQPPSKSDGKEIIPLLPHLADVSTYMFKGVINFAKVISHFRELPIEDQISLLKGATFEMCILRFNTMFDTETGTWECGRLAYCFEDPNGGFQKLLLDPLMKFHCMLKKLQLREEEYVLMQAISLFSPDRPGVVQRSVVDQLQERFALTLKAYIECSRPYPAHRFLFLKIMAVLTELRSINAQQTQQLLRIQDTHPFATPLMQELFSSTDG

For the compound `CCC(C)(C)c1ccc(O)cc1`, in assay [1], the max response is 1.88% and -0.811%.
Turning to `Oc1ccc(Cl)cc1`, in assay [1], the max response was 5.25%. In addition, the outcome in assay [2] was inactive.
On to `O=C(O)CCCc1ccc(N(CCCl)CCCl)cc1`, for which the max response in assay [1] was 4.32% and -0.624%. Moreover, the compound was classed as inactive in assay [2].
Regarding `Nc1ccccc1C(=O)O`, the max response in assay [1] was -1.41%. In assay [2], the result was inactive.
The corresponding values for `COP(=S)(OC)Oc1cc(Cl)c(Cl)cc1Cl` are 1.25% and “inactive”.
As to `CN1C[C@H](C(=O)N[C@]2(C)O[C@@]3(O)[C@@H]4CCCN4C(=O)[C@H](Cc4ccccc4)N3C2=O)C=C2c3cccc4[nH]cc(c34)C[C@H]21`, the max response in assay [1] is 10% and -0.133%.
Regarding `Nc1nc(N)nc(NC2CC2)n1`, the max response in assay [1] is 2.97%. The compound was classed as inactive in assay [2].
In the same order, the values of `[N-]=[N+]=CC(=O)OC[C@H](N)C(=O)O` are -5.51% and “inactive”.
For the compound `CC(C)NC(C)C`, in assay [1], the max response is 7.26%. Besides, the compound was classed as inactive in assay [2].
Take `NCCc1ccc(O)cc1`: the max response in assay [1] was 0.0715%. Besides, the compound was classed as inactive in assay [2].
The corresponding values for `Nc1ccc([As](=O)(O)O)cc1` are 3.51% and “inactive”.
As for `O=P1(N(CCCl)CCCl)NCCCO1` (centres undefined), in assay [1], the max response was 6.19% and -0.989%. Moreover, the compound was called inactive in assay [2].
`O=C1c2ccccc2C(=O)c2ccccc21`: the max response in assay [1] is 4.64%.
Turning to `CC(C)c1cccc(C(C)C)c1O`, in assay [1], the max response was -2.57%.
For the compound `Nc1ccccc1`, in assay [1], the max response is -4.01%. Also, in assay [2], the compound was classed as inactive.
As for `COP(=S)(OC)SCN1C(=O)c2ccccc2C1=O`, in assay [1], the max response was -5.41%. Also, in assay [2], the result was inactive.
For the compound `COP(=S)(OC)Oc1ccc(SC)c(C)c1`, in assay [1], the max response was -3.65% and 2.94%. For the same compound, the outcome in assay [2] was inactive.
As to `CCOC(=O)CC(SP(=S)(OC)OC)C(=O)OCC` (centres undefined), the max response in assay [1] was -0.753% and 0.726% and 3.47%. The result in assay [2] was inactive.
For the compound `COc1cc(OC)c(OC)cc1C=O`, the max response in assay [1] is 5.78%. In addition, the compound was classed as inactive in assay [2].
`CCCC(C)(COC(N)=O)COC(N)=O`: the max response in assay [1] was 3.06% and 3.91%.
Same read-out and setting: next, `C[C@]12CCC(=O)C=C1CC[C@@H]1[C@@H]2CC[C@]2(C)C(=O)CC[C@@H]12`: 5.29% and 4.66%.
In the case of `COC(=O)C(c1ccccc1)C1CCCCN1` (centres undefined), the max response in assay [1] is 1.26% and 1.36%. For the same compound, the outcome in assay [2] was inactive.
Regarding `O=C1c2ccccc2C(=O)C1C(=O)C(c1ccccc1)c1ccccc1`, the result in assay [2] was inactive.
